Reference: PubChem BioAssay AID1347076 (National Center for Advancing Translational Sciences (NCATS), 2019)
Hit rate of the full screen: of about 400,000 compounds, about 13,000 (3.2%) were called active. Where a call stands in place of a potency, no number is given. Inconclusive results (about 18%) are left out. The call rests on the fitted dose curve; in most records, active means well fitted cell-killing curve with a large enough effect; inconclusive means small, poorly fitted or top-dose-only effect, or effect the other way; inactive means flat fitted curve, though single readings scatter. The full list was thinned out, with actives kept by preference.
Potency means the concentration at half of the fitted maximal effect.

Test: qHTS assay for MDR1-selective chemotherapeutics: Primary screen using the drug-selected MDR subline cells KB-V1; further: nearly all actives have a fitted effect of over 60% in size
Details: KB-V1 MDR cells viability, CellTiter-Glo, 72 h; series mostly up to 46.1 µM
How it was run: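 KB-V1, DMEM (no phenol red) + 10% FBS; cpd pin-transferred, titration series; 72 h, 37 degrees C; CellTiter-Glo, luminescence. Data normalized, curve-fit.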
With `O=c1ccc(S(=O)(=O)N2CCCC2)cn1Cc1nc(-c2ccccc2)no1` the Potency was “inactive”. In the case of `OC[C@@H]1CN(Cc2ccc(-c3ccccc3)cc2)C[C@H](n2cnc3c(NC4CCCC4)ncnc32)O1`, the Potency is reported as “inactive”. In the case of `COc1ccc(CNC(=O)c2c(C)cc(=O)oc2C)cc1OC`, the Potency is reported as “inactive”. With `O=C(Nc1cccnc1)c1noc2c1CCCCC2` the Potency was 23.1 µM (active). For `COc1ccc(C(CNCC(=O)Nc2ccccc2F)N(C)C)cc1` (configuration not stated), the Potency was “inactive”. With `COc1cc2[nH]c(O)c(C=O)c2cc1OC` the Potency was “inactive”. With `CCc1ccc(-c2nn3c(C)nnc3s2)cc1NC(=O)c1ccc(-c2cccc(Cl)c2)o1` the Potency was “inactive”. With `C[N+](C)(C)CCNC(=O)c1c[nH]c2ccccc12` the Potency was “inactive”. For `O=C(Nc1ccc(Br)cn1)c1ccc([N+](=O)[O-])o1`, the Potency was “inactive”. With `N#Cc1ccc(C(C(=O)NCc2ccccc2)n2c(=O)c(-c3ccco3)nc3ccccc32)cc1` (configuration not stated) the Potency was “inactive”. With `C=CCNC(=O)CSc1nc2scc(-c3ccco3)c2c(=O)n1CC=C` the Potency was “inactive”. For `C/C(CC(=O)NCc1ccc(Cl)cc1)=N\NC(=O)COc1ccc(C)cc1Br`, the Potency was 8.2 µM (active). In the case of `Cc1ccc(NC(=O)Cn2cnc3nc4c(cc3c2=O)CCCC4)cc1Cl`, the Potency is reported as “inactive”. In the case of `Cc1ccccc1N1CCN(CCCOc2ccc3c(C)cc(=O)oc3c2)CC1`, the Potency is reported as 11.2 µM (active). For `Fc1ccc(-c2nnc(CSc3nnc(-c4ccc5c(c4)OCO5)o3)o2)cc1`, the Potency was “inactive”. With `Cc1cc(C)c(S(=O)(=O)NN=C2c3ccccc3[C@H]3Cc4csc[n+]4[C@@H]23)c(C)c1` the Potency was “inactive”. In the case of `CCOC(=O)c1ccc(NC(=O)Cc2cccs2)cc1`, the Potency is reported as “inactive”. With `COc1cc(OC)c2c(-c3cccc(-c4cccc(N)c4)c3)cc(=O)oc2c1` the Potency was 7.31 µM (active). In the case of `Cc1ccc(S(=O)(=O)N2CCN(C(=O)CCC(=O)NC3CCCc4ccccc43)CC2)cc1` (configuration not stated), the Potency is reported as 23.1 µM (active). With `CC1(C(=O)NS(=O)(=O)c2cccc(F)c2)CCN1C(=O)Cc1cc(F)ccc1F` (configuration not stated) the Potency was “inactive”. With `COc1ccc(CCN(C(=O)COc2ccccc2)c2nc(-c3ccccc3)cs2)cc1OC` the Potency was 5.8 µM (active). With `CCC(=O)NCc1cc(-c2nn(C)c(=O)c3ccccc23)ccc1OC` the Potency was “inactive”. In the case of `O=C(OCc1ccccc1)N1CCC2CC1c1ccc(-c3ccc4c(c3)OCO4)cc12` (configuration not stated), the Potency is reported as “inactive”. With `Nc1ccccc1-c1nc2ccncc2[nH]1` the Potency was “inactive”. In the case of `CCN(CC)CCN(C(=O)c1ccc2c(c1)CCCC2)c1nc2c(OC)cccc2s1`, the Potency is reported as “inactive”. For `COc1ccc(OC)c(Cc2nnc(CCC(=O)NC3CCCC3)o2)c1`, the Potency was “inactive”. With `Cc1ccc(-c2c(N)nc3ncccn23)cc1` the Potency was “inactive”. For `COCCNS(=O)(=O)c1cc(-c2nn3c(C)nnc3c3ccccc23)ccc1C`, the Potency was “inactive”. With `Cc1ccc(NC(=O)COC(=O)CN2CCSC2=O)cc1F` the Potency was “inactive”. In the case of `COc1ccc(NC(=O)CCC(=O)Nc2cc(OC)c(NC(=O)c3ccco3)cc2OC)c(OC)c1`, the Potency is reported as “inactive”. With `Cc1cc(C)c2cc(CN(Cc3cccs3)Cc3nnnn3CC3CCCO3)c(=O)[nH]c2c1` (configuration not stated) the Potency was 16.4 µM (active). For `C=CCn1c(SCC(=O)Nc2ccc(NC(C)=O)cc2)nc2sc(C)c(C)c2c1=O`, the Potency was “inactive”. In the case of `COc1ccccc1CNC(=O)CCCCn1c(=O)c2ccccc2n(CC(=O)Nc2cc(Cl)ccc2C)c1=O`, the Potency is reported as “inactive”. With `Cc1ccc(S(=O)(=O)N(Cc2cc3ccccc3[nH]c2=O)CC2CCCO2)cc1` (configuration not stated) the Potency was “inactive”. For `CCCNC(=O)C(CC)n1nc(CC)n2c(cc3oc(C)cc32)c1=O` (configuration not stated), the Potency was “inactive”. For `O=C(CCCN1C(=O)C(c2ccccc2)Oc2cccnc21)Nc1ccccc1Br` (configuration not stated), the Potency was “inactive”. In the case of `Cn1c(=O)[nH]c(=O)c2c1nc(Br)n2CCCCSc1nc2ccccc2o1`, the Potency is reported as “inactive”. In the case of `COc1ccc(C2c3c(oc4ccccc4c3=O)C(=O)N2Cc2ccc3c(c2)OCO3)cc1` (configuration not stated), the Potency is reported as “inactive”. For `COc1ccc(OC)c(NC(=O)c2cc(-c3cc(F)ccc3OCC3CCCO3)n[nH]2)c1` (configuration not stated), the Potency was “inactive”. In the case of `COc1ccc(N2CCN(S(=O)(=O)c3ccc(-c4coc(C)n4)cc3)CC2)cc1`, the Potency is reported as “inactive”. In the case of `Cc1ccc(CNC(=O)CCc2c(C)nc3c(c(C)nn3-c3ccccc3)c2C)cc1`, the Potency is reported as “inactive”. In the case of `O=C(COC(=O)c1ccccc1)Nc1cccc(S(=O)(=O)N2CCOCC2)c1`, the Potency is reported as “inactive”. For `COc1ccc(OC)c(NC(=O)C2(C)CCN2C(=O)Cc2ccccc2)c1` (configuration not stated), the Potency was “inactive”. For `CC1CCN(C(=O)c2cccc(S(=O)(=O)N3CCCc4ccccc43)c2)CC1`, the Potency was “inactive”. For `Cc1cc(C)cc(-n2ccnc2SCC(=O)Nc2nc3ccccc3s2)c1`, the Potency was “inactive”. For `CCc1nc2ccc(C(=O)NC3CCN(Cc4ccccc4)CC3)cn2c1N(C)CCN1CCOCC1`, the Potency was “inactive”. For `O=C(NCCC1CCCCN1S(=O)(=O)c1cccs1)C(=O)Nc1ccc(F)cc1F` (configuration not stated), the Potency was 14.6 µM (active). With `O=C(Cn1cc(C(F)(F)F)ccc1=O)N/N=C/c1ccc(Cl)cc1Cl` the Potency was “inactive”. In the case of `CCOc1ccc(-c2nonc2NC(=O)c2oc3ccc(C)cc3c2C)cc1OCC`, the Potency is reported as “inactive”. For `C[C@H]1CN([C@@H](C)CO)C(=O)c2cc(C3=CCCCC3)cnc2O[C@@H]1CN(C)C(=O)Cc1ccccc1`, the Potency was “inactive”. For `CCCn1nc(NC(=O)C(C)C)c2cc3cc(OC)ccc3nc21`, the Potency was “inactive”. With `O=S1(=O)CC(N2CCN(Cc3ccccc3F)CC2)CN1Cc1cn(Cc2ccccc2)nn1` (configuration not stated) the Potency was “inactive”. In the case of `Cc1ccc(C(=O)N/C(=C\c2cn(C)c3ccccc23)C(=O)N2CCN(C)CC2)cc1`, the Potency is reported as “inactive”. In the case of `CCOC(=O)N(C)c1c(CC)nc2c(OCc3ccccc3C(=O)OC)cccn12`, the Potency is reported as “inactive”. For `O=C(NCc1ccccc1Cl)c1csc([C@@H]2O[C@H](CO)[C@@H](O)[C@H]2O)n1`, the Potency was “inactive”. With `CCN(CCCNC(=O)Cn1ncc2c3ccccc3n(C)c2c1=O)Cc1ccccc1` the Potency was “inactive”. For `CCc1nc2c(OCCOc3ccccc3)cccn2c1N(C)C(=O)c1ccccc1F`, the Potency was “inactive”. For `CCN(CC)S(=O)(=O)c1ccc2c(c1)c(=O)c(C(=O)N1CCN(c3cccc(Cl)c3)CC1)cn2C`, the Potency was “inactive”. For `Cc1cccc(Nc2ccccc2C(=O)NCc2ccco2)c1C`, the Potency was 18.4 µM (active). With `O=C(NCCc1csc(-c2ccccc2)n1)c1ccccc1F` the Potency was 20.6 µM (active). For `CC(=O)c1cccc(-c2cnc3c(NC=O)cc(-c4ccc(N5CCN(C)CC5)cc4)cn23)c1`, the Potency was “inactive”. With `COc1cc(C(=O)Nc2ccc(OCc3cc(=O)n4cc(C)sc4n3)cc2)cc(OC)c1OC` the Potency was “inactive”. With `CCCn1nc(NS(=O)(=O)c2ccc(F)cc2)c2cc3ccccc3nc21` the Potency was “inactive”. With `CC(C)(C)c1ccc(C(=O)C[n+]2cccc3cc(Cl)ccc32)cc1` the Potency was “inactive”. With `O=C(Nc1ccccc1Br)c1cc(CN2CCCC2)on1` the Potency was “inactive”. In the case of `Cc1nc(C(F)(F)F)ccc1C(=O)N1CCC1(C)C(=O)NS(=O)(=O)c1ccc(F)cc1F` (configuration not stated), the Potency is reported as “inactive”. In the case of `COc1cccc(C(=O)NC2(C(F)(F)F)C(=O)Nc3c2c(=O)[nH]c(=O)n3-c2ccc(C)cc2)c1` (configuration not stated), the Potency is reported as “inactive”. With `COc1ccc(C(CCNCc2ccccc2F)c2ccc(F)cc2)cc1` (configuration not stated) the Potency was 14.6 µM (active). With `C[C@H]1CN([C@@H](C)CO)C(=O)CCCn2nncc2CO[C@@H]1CN(C)Cc1ccc(Oc2ccccc2)cc1` the Potency was “inactive”. For `COc1cccc(-c2nnc(SCC(=O)N3CCC(C)CC3)o2)c1`, the Potency was “inactive”. For `C=CCOc1cccc(C2C(C(=O)c3ccc(C)o3)=C(O)C(=O)N2CCN2CCOCC2)c1` (configuration not stated), the Potency was “inactive”. In the case of `Cc1nnc(NC(=O)CSc2nccn2-c2cccc(C)c2C)s1`, the Potency is reported as 9.2 µM (active). For `Cc1nn(-c2ccccc2)c(C)c1/C=N/NC(=O)CSc1nc2ccccc2c(=O)n1-c1ccccc1`, the Potency was “inactive”. With `O=c1cc(CCl)nc2scc(-c3ccccc3)n12` the Potency was “inactive”. For `Cc1ccc(N2C(=O)S/C(=C/c3cn(C)c4ccccc34)C2=O)cc1`, the Potency was “inactive”. In the case of `Cc1onc(NC(=O)c2ccc([N+](=O)[O-])o2)c1Br`, the Potency is reported as “inactive”. With `CCc1ccccc1N1CN(Cc2ccco2)CNC1=S` the Potency was “inactive”. With `CC1(C(=O)NS(=O)(=O)c2cccc(OC(F)F)c2)CCN1C(=O)C1CC1` (configuration not stated) the Potency was “inactive”. With `CCCCCNC(=O)c1cccnc1SCC(=O)Nc1ccccc1OC` the Potency was 6.51 µM (active). With `O=C(Nc1ccc2c(c1)CCC2)c1cccc(S(=O)(=O)Nc2ccccc2Cl)c1` the Potency was 20.6 µM (active). In the case of `Cc1c(Nc2cc(N3CCCC(C)C3)c3nonc3c2[N+](=O)[O-])c(=O)n(-c2ccccc2)n1C` (configuration not stated), the Potency is reported as “inactive”. With `CC(C)OC(=O)c1ccc(NCc2cc(O)ccc2O)cc1Cl` the Potency was “inactive”. For `O=c1c2ccccc2nc2n1C(CSCc1cccc(C(F)(F)F)c1)CS2` (configuration not stated), the Potency was 2.59 µM (active). For `CCOC(=O)CSC1=Nc2ccccc2C2=NC(CCC(=O)NCc3ccc(F)cc3)C(=O)N12` (configuration not stated), the Potency was “inactive”. In the case of `O=C(CSc1oc(-c2ccccc2)nc1S(=O)(=O)c1ccc(Br)cc1)NC1CCCCC1`, the Potency is reported as “inactive”. For `CCNS(=O)(=O)c1ccc(CCC(=O)N2CCN(c3ccc(OC)cc3)CC2)cc1`, the Potency was “inactive”. For `O=C(Nc1ccc(Cl)c(C(F)(F)F)c1)C1Cc2c(-c3ccccc3Oc3ccccc3)ccnc2O1` (configuration not stated), the Potency was “inactive”. In the case of `COc1ccc(-c2cc(NC=O)c3ncc(-c4ccccc4)n3c2)cc1OC`, the Potency is reported as 18.4 µM (active). In the case of `CCCNS(=O)(=O)c1ccc(CCC(=O)N2CCCC2)cc1`, the Potency is reported as “inactive”. With `C=CCN(CC=C)S(=O)(=O)c1ccc(C(=O)Nc2nc3c(s2)CCc2ccccc2-3)cc1` the Potency was “inactive”. For `Cn1c(=O)c2c(nc(NCCc3ccccc3)n2Cc2ccccc2Br)n(C)c1=O`, the Potency was “inactive”. For `CSc1ccc(S(=O)(=O)N2CCC(C(=O)NCCc3ccccc3)CC2)cc1`, the Potency was “inactive”. For `COc1ccc(-c2[nH][nH]c(=O)c2NC(=O)c2ccc([N+](=O)[O-])cc2)cc1`, the Potency was “inactive”. In the case of `O=C1NC[C@H](Cc2ccc(O)cc2)N(C[C@@H]2CCCN2C[C@H](Cc2ccccc2)N2C[C@H](Cc3ccccc3)N(CC3CCCCC3)C(=O)C2=O)C1=O`, the Potency is reported as “inactive”. For `CCOC(=O)c1c(NC(=O)CSc2nccc(=O)[nH]2)sc(C)c1C`, the Potency was “inactive”. For `O=c1c([N+](=O)[O-])cc(C(F)(F)F)cn1Cc1cccc(Cl)c1`, the Potency was 18.4 µM (active). In the case of `Cc1ccc(CNC(=O)Nc2nnc([C@H]3C[C@H](O)[C@@H](CO)O3)s2)cc1`, the Potency is reported as “inactive”. With `Cc1ccc(C(=O)CSc2nc3ccccc3c(=O)n2N)o1` the Potency was 11.6 µM (active). For `CCOC(=O)c1ccccc1NC(=O)c1nn(-c2ccc(OC)c(Cl)c2)c(=O)c2c1c1ccccc1n2C`, the Potency was “inactive”. In the case of `CCCCCOC(=O)NCCOC(=O)Nc1ccc(C(=O)OCC)cc1`, the Potency is reported as 16.4 µM (active). In the case of `Cc1c(CN2CCC(CO)(CCOc3ccccc3)CC2)[nH]c2ccc(Cl)cc12`, the Potency is reported as 5.8 µM (active). In the case of `O=C(NCC1COc2ccccc2O1)C1(c2ccccc2)CCCC1` (configuration not stated), the Potency is reported as “inactive”.
